Assay outcomes deposited in PubChem BioAssay by Small Molecule Screening Facility, UW Madison.
Many of the other results were omitted from the sample, so hits are more common in it than they were.
RMI FANCM FP: RMI-FANCM interaction inhibition. Fluorescence polarization, RMI core complex with F-MM2 peptide; active compounds read low. FP signal (polarization) at 33 µM. 70,000 compounds, 0.58% hits. AID 1159607; in the data active = FP signal below about 40
Starred values were filed as active, the others as inactive; ! = repeats disagree.

SMILES | RMI FANCM FP
COc1cc2nc(N)sc2cc1OC | 73
NC(=O)Cc1csc(Nc2cccc(C(F)(F)F)c2)n1 | 29*
COc1ccccc1Oc1cn[nH]c1-c1ccc(O)cc1O | 57
CCOC(=O)N1CCc2c(sc(NC(=O)CCS(=O)(=O)c3ccccc3)c2C(N)=O)C1 | 69
CC(C)c1cc(=O)[nH]c(-n2nc(-c3cccs3)cc2NC(=O)/C=C\c2ccc3c(c2)OCO3)n1 | 26*
O=C(CN1C(=O)/C(=C\c2cccs2)SC1=S)Nc1cccc(Br)c1 | 59
O=C(c1ccccc1)c1ccc2c3c(cccc13)C(=O)N(c1ccc3c4c(cccc14)CC3)C2=O | 18*
COc1ccc(S(=O)(=O)Cc2nc(-c3ccc4c(c3)OCO4)no2)cc1 | 66
CN(CC(=O)O)C(=S)c1ccccc1 | 54
Cc1noc(C)c1S(=O)(=O)NCc1ccc2c(c1)CCO2 | 63
O=C(CSc1nc(SCC(=O)c2ccccc2)c2c3c(sc2n1)CCC3)c1ccccc1 | 79
CC(C)OCc1ccc(C(=O)Nc2nccs2)o1 | 63
N/C(CS(=O)(=O)c1ccccn1)=N/OC(=O)c1cccs1 | 52
Cc1ccc2oc(C(=O)O)cc(=O)c2c1 | 59
Fc1ccc(N=Cc2ccc3c(c2)OCO3)cc1 | 54
O=C(CCN1C(=O)/C(=C\c2ccco2)SC1=S)Nc1cccc(Br)c1 | 9*
O=c1c2ccccc2sc2ccc(C(F)(F)F)cc12 | 54
COc1ccccc1CCNC(=O)C(=O)Nc1ccccc1F | 61
COCCN1CCCc2ccc(NC(=O)c3cc(C)cc(C)c3)cc21 | 65
NNC(N)=NC(N)=Nc1ccc(F)cc1 | 63
CCOC(=O)c1cnc(SCC(=O)c2cccc([N+](=O)[O-])c2)nc1N | 53
COC(=O)C1=C(C)NC(C)=C(C(=O)OCC(C)C)C1c1ccccc1[N+](=O)[O-] (stereo not drawn) | 21*!
Cc1ccc(Cl)cc1NC(=O)CSc1nc2c(sc(=S)n2-c2ccccc2)c(=O)[nH]1 | 60
CCOC(=O)Cn1c(=NC(=O)c2ccccc2Br)sc2cccc(F)c21 | 63
COc1ccc(-c2c3c(nc4sc(C(=O)c5ccc(Cl)c(Cl)c5)c(N)c24)CC(C)(C)CC3=O)cc1 | 99
SMILES | RMI FANCM FP
O=[N+]([O-])c1ccc(SC2=NCCN2)c(Cl)c1 | 53
Oc1c(Cl)cc(Cl)cc1C=Nc1ccc2nc[nH]c2c1 | 12*
O=C(Nc1csc(-c2ccc(Oc3ccc(-c4nc(NC(=O)c5cc(Cl)sc5Cl)cs4)cc3)cc2)n1)c1cc(Cl)sc1Cl | 65
O=C(Cc1cc(=O)[nH]c(SCc2ccccc2F)n1)NCc1cccnc1 | 60
Cn1c(=O)c2cc(C(=O)Nc3ccc(C(F)(F)F)cc3)sc2n(C)c1=O | 64
Cc1cc(-c2nnc(NC(=O)C3CCN(S(=O)(=O)c4cccs4)CC3)o2)n(C)n1 | 69
COc1ccc(-c2ccnc(SCc3cccc([N+](=O)[O-])c3)n2)cc1 | 56
CN(C)c1ccc(/C=N\NC(=O)c2ccccc2)cc1[N+](=O)[O-] | 55
Cc1sc(N=Cc2ccco2)c(C#N)c1C | -16*
Cc1ccc2nc(-c3ccc(OCC(=O)N=Nc4c(O)[nH]c5ccccc45)cc3)cc(-c3ccccc3)c2c1 | 20*
CC1(C)CC(=O)c2c(nc3sc(C(=O)NCC4CCCO4)c(N)c3c2-c2ccccc2)C1 (stereo not drawn) | 53
O=C(c1ccc(Br)o1)N1CCOCC1 | 64
CC(=O)CSc1nnc(Cn2nnc3ccccc32)n1Cc1ccccc1 | 63
CC1(C)C2CC[C@]3(C)C(C(=O)C=C4[C@H]5C[C@@](C)(C(=O)O)CC[C@]5(C)CC[C@]43C)[C@@]2(C)CC[C@@H]1O (stereo partly drawn) | 53
O=C(CCSc1ccc(F)cc1)Nc1nc(-c2ccc3c(c2)OCCO3)cs1 | 60
Cc1onc(-c2ccccc2Cl)c1C(=O)Nc1ccc2c(c1)OCC(C)(C)C(=O)N2 | 66
NC(=O)c1ccsc1NC(=O)CN1C(=O)CCC1=O | 70
CC(=O)N1CCc2c(sc(N)c2C(N)=O)C1 | 69
O=C(Cc1csc(Nc2cccc(C(F)(F)F)c2)n1)NCc1ccccn1 | 44
COc1ccc(NC(=O)CSc2nnc3cc(C)c4ccccc4n23)cc1 | 85
CCc1ccc(C(=O)Nc2ccc3c(c2)CCC(=O)N3CCC(C)C)cc1 | 65
Cn1c(=O)c2c(O)c(C=Nc3cccc(Cl)c3Cl)c(=O)n(C)c2n(C)c1=O | 45
COc1ccccc1-c1nc(=S)c(C(C)=O)c(C)[nH]1 | 59
CN1CCc2cc(C(CNC(=O)C(=O)Nc3ccc(F)cc3)N(C)C)ccc21 (stereo not drawn) | 71
Nc1nc2ncc(=O)[nH]c2c(=O)[nH]1 | 26*
SMILES | RMI FANCM FP
O=C(O)c1cccc2cccc(C(=O)O)c12 | 53
CCCN1CCCc2cc(CCNC(=O)c3cccc(OC)c3OC)ccc21 | 65
CCCCC(=O)Nc1nnc(-c2ccc(OC)cc2OC)s1 | 65
O=C(COc1ccc2c(c1)OCO2)N1CCN(c2ccc(-c3ccncc3)nn2)CC1 | 112
O=[N+]([O-])c1ccc(S(=O)(=O)c2ccccc2)cc1O | 62
O=C1c2cccc3c(Br)ccc(c23)C(=O)N1CCO | -1*
N#C/C(=N/Nc1ccc(F)cc1)S(=O)(=O)c1cccs1 | 58
COc1ccc(-c2cc(-c3ccccc3)nc3sc(C(=O)NCC4CCCO4)c(N)c23)cc1 (stereo not drawn) | 9*
Cc1cccc(Oc2nc3ccccn3c(=O)c2/C=C(\C#N)c2nc3ccccc3s2)c1 | 0*
COc1ccc(C(c2c(C)[nH]c3ccccc23)c2c(C)[nH]c3ccccc23)c(OC)c1 | 16*
CN1CCN(C(CNS(=O)(=O)c2ccc(Cl)s2)c2ccc3c(c2)CCN3C)CC1 (stereo not drawn) | 62
Cc1cc(NC(=O)Cc2ccccc2)ccc1O | 54
COc1cccc(N2CCc3c(C)c(C#N)c4nc5ccccc5n4c32)c1 | 14*
Cc1ccc(S(=O)(=O)NCCCc2ccc(N(C)C)cc2)c(C)c1 | 73
CCOCCn1ccc2c(OCC(=O)Nc3cc(C)on3)cccc2c1=O | 51
OC(COC12CC3CC(CC(C3)C1)C2)CN1CCN(Cc2ccc(Cl)cc2)CC1 (stereo not drawn) | 65
N#C/C(=C\c1ccc(C#N)cc1)c1nc2ccccc2s1 | 71
CC(C)C(Br)C(=O)Nc1cccc2ccccc12 (stereo not drawn) | 75
CN1C(=O)c2cccc(NC(=O)c3cccc(Cl)c3)c2C1=O | 73
O=C(NCc1ccc2[nH]c3c(c2c1)CCCC3)c1ccc(C(F)(F)F)cc1 | 43
O=C1NC(=S)/C(=C/c2cccnc2)S1 | -19*
COC(=O)c1ccc2c(c1)C(=O)/C(=C/c1ccccc1F)O2 | 14*
Oc1c(Cl)cc(Cl)cc1C=NCC1CCC(CN=Cc2cc(Cl)cc(Cl)c2O)CC1 (stereo not drawn) | 10*
O=C(Nc1nc2c(s1)CCCC2C(=O)NCc1cccs1)c1ccc(Cl)cc1 (stereo not drawn) | 61
CCCSc1ncccc1C(=O)Nc1c(C)noc1C | 56
SMILES | RMI FANCM FP
CC(C)(C)NCC(O)COc1cccc2c1C[C@H](O)[C@H](O)C2 (stereo partly drawn) | -57*!
Cc1ccc(S(=O)(=O)Nc2ccccc2C(=O)Nc2nc3c(Br)cccc3s2)cc1 | 61
CN(C)c1c(F)cc(C(N)=O)cc1F | 69
Cc1cc(=O)oc2cc(O)ccc12 | 51
O=C(Nc1cccc(Cl)c1)c1ccc(Br)o1 | 64
Nc1ncnc2c1CCC2 | 82
Cc1cc(NC(=O)CSc2nc(=O)n(N3CCN(C)CC3)c3c2CCCC3)no1 | 52
COc1ccc(NC(=O)CSc2nnc(CN3CCOCC3)o2)c(OC)c1 | 54
O=C1/C(=C/C=C/c2ccccc2)SC(=S)N1c1cccc(O)c1 | 57
CCN=C1SC(CC(=O)Nc2ccc(OCC)cc2)C(=O)N1CC (stereo not drawn) | 62
Cc1cc(=O)[nH]c(-n2nc(C)c(CCC(=O)O)c2C)n1 | 72
O=C(Cn1cnc(-c2ccc(F)cc2)cc1=O)N1CCN(c2ccc(F)cc2)CC1 | 64
CC1CCc2c(C(=O)NCCc3ccccc3)csc2C1 (stereo not drawn) | 55
